# Measurements reported in PubChem BioAssay (EPA / NIEHS).
# Records with an inconclusive call do not appear. Calls of active or inactive are those of the source. The calls were made as follows: active = hit-call score of the fitted dose curve at least 0.9, where 1 is the maximum; inconclusive = response in the unintended direction; inactive = score below 0.9.
# Target: human Muscarinic, M4 Receptor, CHRM4 (gene 1132) (UniProt P08173)
# Experiment: NVS_GPCR_hM4: NovaScreen (NVS) G Protein-Coupled Receptor Assay for human Muscarinic, M4 Receptor (AID 2283274)
# Protocol: NVS_GPCR_hM4 is a biochemical, single-readout assay that uses extracted gene-proteins from CHO in a cell-free assay. Measurements were taken 1 hour after chemical dosing in a 96-well plate.NVS_GPCR_hM4 is one of one assay component(s) measured or calculated from the NVS_GPCR_hM4 assay. It is designed to make measurements of radioligand binding, a form of binding reporter, as detected with scintillation counting signals by Filter-based radiodetection technology.Data from the assay component NVS_GPCR_hM4 was analyzed into 1 assay endpoint. This assay endpoint, NVS_GPCR_hM4, was analyzed in the positive analysis fitting direction relative to DMSO as the negative control and baseline of activity. Using a type of binding reporter, loss-of-signal activity can be used to understand changes in the binding as they relate to the gene CHRM4. Furthermore, this assay endpoint can be referred to as a primary readout, because the performed assay has only produced 1 assay endpoint. To generalize the intended target to other relatable targets, this assay endpoint is annotated to the gpcr intended target family, where the subfamily is rhodopsin-like receptor.
# Binding assays used specific radioligands (tritiated, iodinated) with non-radioactive competitive displacement ligands in agonist or antagonist protocols (as indicated) and various reference compounds and inhibitors to titrate specific binding to receptors and transporters. Most enzyme assays (CYPs, kinases, phosphatases, proteases, HDACs) used recombinant protein and specific substrates (fluorescence mostly, some colorimetric and radioactive) and inhibitors, followed by a biochemical separation of substrate and product. All assays for the biochemical HTS were initially run in duplicate at a single concentration (10 uM for CYP450 assays and 25 uM for all others). […] Each assay was run with positive and negative controls, and concurrent controls on every plate. The follow-up (secondary) screen tested active chemical-pairs in concentration series, as well as a few additional assays not tested in the primary screen, some selected negative inactives, and several cases re-run in the concentration series for confirmatory purposes.
# Chain of human Muscarinic, M4 Receptor, CHRM4 (gene 1132) (P08173 whole entry, looked up): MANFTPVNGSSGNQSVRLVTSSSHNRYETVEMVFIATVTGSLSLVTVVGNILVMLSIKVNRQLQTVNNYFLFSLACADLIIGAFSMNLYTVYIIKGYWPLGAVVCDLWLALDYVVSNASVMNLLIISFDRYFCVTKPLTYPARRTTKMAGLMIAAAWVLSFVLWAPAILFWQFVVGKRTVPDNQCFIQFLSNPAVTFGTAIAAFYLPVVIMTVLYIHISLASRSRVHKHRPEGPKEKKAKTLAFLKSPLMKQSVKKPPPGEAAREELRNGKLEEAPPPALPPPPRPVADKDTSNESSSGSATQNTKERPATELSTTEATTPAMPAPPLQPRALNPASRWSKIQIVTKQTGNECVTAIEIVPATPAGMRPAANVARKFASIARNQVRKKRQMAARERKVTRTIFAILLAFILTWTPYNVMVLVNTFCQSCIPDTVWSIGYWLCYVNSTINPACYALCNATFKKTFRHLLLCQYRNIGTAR
SMILES,AC50,outcome
Cc1occc1C(=O)Nc1ccc(C(=O)N2CCC(F)(F)/C(=C\C(=O)N3CCC(N4CCCCC4)CC3)c3ccccc32)cc1,7.11 µM (active),–
CCOC(=O)O[C@H](C)OC(=O)c1ccc2c(c1)cc(C(=O)NC1CCN(C(C)C)CC1)n2Cc1cc(-c2ccc(Cl)s2)on1,2.17 µM (active),–
COc1ccc2cc(S(=O)(=O)N[C@H](CC(=O)N[C@H](Cc3ccc(CN4[C@H](C)CCC[C@@H]4C)cc3)C(=O)N(C)C(C)C)c3ccc4c(c3)OCO4)ccc2c1,2.44 µM (active),–
NCc1cccc(C2CCN(C(=O)c3ccc(C#Cc4ccccc4F)o3)CC2)c1,0.882 µM (active),–
O=C1c2ccccc2C(=O)N1CCc1noc(-c2ccc(CN3CCCCCC3)s2)n1,7.92 µM (active),–
CCCCCCCCCCCC[N+](C)(C)C,2.77 µM (active),–
COc1cc(C(=O)NC2CCN(C)CC2)ccc1Nc1ncc2c(n1)N(C1CCCC1)CC(F)(F)C(=O)N2C,16.7 µM (active),–
c1ccc(C[n+]2cccc3ccccc32)cc1,16.8 µM (active),–
CCN(CC)C(=O)c1cc(S(=O)(=O)Cc2ccccc2)c(N2CCC(c3ccccc3)CC2)cc1N(CC)CCN(C)C,9.84 µM (active),–
CCCCCCCCOC(=O)c1cc(O)c(O)c(O)c1,8.67 µM (active),–
CN(C)C(=O)C1(N2CCCCC2)CCN(CC[C@@]2(c3ccc(Cl)c(Cl)c3)CN(C(=O)c3ccccc3)CCO2)CC1,6.99 µM (active),–
CCCCCCCCN(C)CCCCCCCC,–,inactive
CN(C)c1ccc(C(=C2C=CC(=[N+](C)C)C=C2)c2ccc(N(C)C)cc2)cc1,0.863 µM (active),–
Clc1cc(Cl)c2c(c1)N=C1CCCCCN1C2,1.71 µM (active),–
